Laboratory results taken from PubChem BioAssay.
Calls of active or inactive are those of the source.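 The calls were made as follows: active = compounds killing one labelled cell type while sparing the other, by normalised counts and ratio limits, not self-fluorescent; inactive = the rest.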

Experiment: EMT-state selective cytotoxicity in co-culture – imaging, PC-3E GFP, TEM4-18 mCherry, primary screen (AID 1345086);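 also: cells exposed to compound for 72 h before imaging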;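 as to red/green cell ratio (normalised): normalised mesenchymal count divided by normalised epithelial count so high means epithelial killing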
Conditions: PC-3E GFP / TEM4-18 mCherry co-culture, imaging cell counts, at 1 µM; for red/green cell ratio (normalised): actives lie on both sides, counts scaled to control wells, 1 = unselective
[1] = measured here: epithelial PC-3E GFP cell survival
[2] = measured here: mesenchymal TEM4-18 mCherry cell survival

SMILES	red/green cell ratio (normalised)	normalised cell number [1]	normalised cell number [2]
OC[C@H]1O[C@H](Oc2cc(O)cc(/C=C/c3ccc(O)cc3)c2)[C@H](O)[C@@H](O)[C@@H]1O	0.79 (inactive)	1.3	1.03
CCC(=O)O[C@]1(C(=O)SCF)[C@H](C)CC2C3CC(F)C4=CC(=O)C=C[C@]4(C)C3(F)[C@@H](O)C[C@@]21C (stereo partly specified)	1.04 (inactive)	0.87	0.9
Cc1c(F)c(F)cc(C(=O)NC(=O)NC2CC2)c1F	1 (inactive)	1.02	1.02
C=C1OC(=O)[C@]2([C@H](C)C=CC(=O)[C@H]2O)[C@H]1O	1.05 (inactive)	1.08	1.14
CC(=O)OCC1O[C@H](Sc2ccc(C)cc2)[C@@H]2[C@@H](OC(=O)N2C(=O)OCc2ccccc2)C1OC(C)=O (stereo partly specified)	0.78 (inactive)	1.24	0.96
CC(=O)O[C@@H]1C[C@@]2(C)C(CC[C@@H]2C(C)=O)C2CCC3=CC(=O)CC[C@]3(C)C21 (stereo partly specified)	1.08 (inactive)	0.87	0.94
CC(=C\C(=O)O)/C=C(\C)C[C@H](C)CCCC[C@H]1OC(=O)[C@@H]1CO	1 (inactive)	0.95	0.95
CC1(C)C(=O)C=C[C@@]2(C)C1C=C[C@]1(C)C2CC[C@@]2(C)[C@H](c3ccoc3)OC(=O)[C@H]3O[C@]321 (stereo partly specified)	1.3 (inactive)	0.56	0.73
CC[C@@H]1OC(=O)c2c(OC)cc(=O)oc21	1.1 (inactive)	1.01	1.11
Nc1nc2ncc(CNc3ccc(C(=O)NC(CCC(=O)O)C(=O)O)cc3)nc2c(=O)[nH]1 (stereo unspecified)	1.18 (inactive)	1.04	1.23
C=C/C(C)=C\CC1[C@](C)(O)CC[C@H]2C(C)(C)CCC[C@]12C (stereo partly specified)	1.09 (inactive)	1.11	1.2
O=C1C[C@@H](O)[C@]23Oc4ccc(O)c5c4[C@](Oc4cccc1c42)(O3)C1O[C@@H]1[C@H]5O (stereo partly specified)	0.97 (inactive)	1.1	1.07
CC1O[C@@H](Oc2c(-c3ccc(O)c(O)c3)oc3cc(O)cc(O)c3c2=O)[C@H](O)[C@H](O)[C@H]1O (stereo partly specified)	1.01 (inactive)	1.01	1.02
C/C(=C\CO)CC[C@H](C)CCC[C@H](C)CCCC(C)C	1.12 (inactive)	0.97	1.09
COc1cc(C(=O)O)cc(C)c1C(=O)CC(C)O (stereo unspecified)	0.9 (inactive)	1.04	0.94
Cc1nc(COP(=O)(O)O)cc(CN(CCN(CC(=O)O)Cc2cc(COP(=O)(O)O)nc(C)c2[O-])CC(=O)O)c1[O-].[Mn+2]	0.88 (inactive)	1.27	1.12
COC(=O)[C@@H]1C(O)CC[C@H]2CN3CCc4c([nH]c5ccccc45)[C@@H]3C[C@@H]21 (stereo partly specified)	1.2 (inactive)	0.88	1.07
